Reference: PubChem BioAssay (NCATS)
Results filed as inconclusive are left out. Activity calls are given as the source filed them. The call rests on the fitted dose curve; in most records, active means well fitted curve in the direction sought with a large enough effect; inconclusive means small, poorly fitted or top-dose-only effect, or another doubt; inactive means no such curve, though single readings can be large; an effect the other way counts as inactive or inconclusive.

What was measured:
[1] = ZIKV-mCherry secondary qHTS for Zika virus inhibitors (AID 1347158); further: top concentration of the series differs between compounds
Summary of the method: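 Vero cells (5,000/well) were given compound, then infected with ZIKV-mCherry at MOI 1 for 48–72 h at 37 °C. After PFA fixation and Hoechst staining, imaging gave percent mCherry-positive cells. The positivity threshold was RFU above 450, 3 SD over negative controls.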

[2] = tested on: Zika virus NS2B-NS3 protease (unlinked complex); assay: Primary screen GU Rhodamine qHTS for Zika virus inhibitors: Unlinked NS2B-NS3 protease assay (AID 1347159); further: on the % scale 0 is the no-effect control and ±100 the full control effect; nearly all actives have a fitted effect of over 60% in size
Summary of the method: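 Noncovalent NS2B hydrophilic domain/NS3 protease complex (25 nM final) in 10 mM Tris-HCl pH 8.0, 0.01% Tween 20, preincubated 15 min with compounds (up to 114 microM), then 1.5 microM Rhodamine110 substrate. Fluorescence change over 15 min fitted to 4-parameter Hill.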

[3] = tested on: Zika virus NS2B-NS3 protease (linked construct); assay: Primary screen NINDS Rhodamine qHTS for Zika virus inhibitors (AID 1347160); conditions: outcome: dose series up to 57.1 µM unless noted; further: nearly all actives have a fitted effect of over 55% in size
Summary of the method: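 Purified NS2B-NS3 protease with the NS2B hydrophilic domain joined by a flexible linker (25 nM) in 10 mM Tris-HCl pH 8.0, 0.01% Tween 20, preincubated 15 min at RT with compound; Rhodamine110 peptide substrate 1.5 µM; fluorescence change over 15 min; 4-parameter Hill fit.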

[4] = Confirmatory screen NINDS Rhodamine qHTS for Zika virus inhibitors (AID 1347161); further: potency means the concentration at half of the fitted maximal effect; nearly all actives have a fitted effect of over 60% in size
Summary of the method: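 Aprotinin served as in-plate control. Conditions: 25 nM linked NS2B-NS3, pH 8.0 Tris buffer, titrated compounds, 15 min preincubation and 15 min reaction with 1.5 microM Rhod110 substrate at room temperature.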

[5] = tested on: Zika virus NS2B-NS3 protease (linked); assay: 384 well plate NINDS AMC confirmatory qHTS for Zika virus inhibitors (AID 1347163);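 further: linked protease at 5 30 or 60 nM final depending on run; fluorescence of AMC released from Ac-VKTGKR-AMC peptide cleaved by the protease; top concentration of the series differs between compounds; 0% = no-inhibitor control and -100% = no-enzyme control; nearly all actives have a fitted effect of over 50% in size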
Summary of the method: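 Linked NS2B-NS3 protease (final 5 nM, 30 nM or 60 nM) was preincubated with compounds (final up to 1 mM) for ~15 minutes. Ac-VKTGKR-AMC substrate (final 30 microM) then reacted for 25 minutes at room temperature in the dark. Fluorescence (ex 355/em 460 nm) was normalized to no-enzyme and no-inhibitor controls.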

[6] = tested on: Zika virus NS2B-NS3 protease (linked construct); assay: 384 well plate NINDS Rhodamine confirmatory qHTS for Zika virus inhibitors (AID 1347164); conditions: rhodamine-110 peptide substrate fluorescence; further: potency means the concentration at half of the fitted maximal effect; nearly all actives have a fitted effect of over 65% in size
Summary of the method: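 Compounds are incubated about 15 minutes with linked protease (5, 30 or 60 nM final). Rhodamine 110-tagged Ac-LKRR substrate (10 microM final) is added and fluorescence measured after 25 minutes.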

[7] = Vero cells viability qHTS for Zika virus inhibitors (AID 1347167); further: on the % scale 0 is the no-effect control and ±100 the full control effect
Summary of the method: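 Cells seeded at 2.5 x 10^5 cells/mL in DMEM with 4% FBS and attached overnight at 37 degrees C, then exposed to compound for 24 to 48 hours. Viability read as ATP content by CellTiter Glo luminescence.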

[8] = qHTS to identify inhibitors of the type 1 interferon - major histocompatibility complex class I in skeletal muscle: primary screen against the NCATS Pharmaceutical Collection (AID 1347407);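 further: luminescence of HiBiT knocked into endogenous HLA-B as interferon-induced MHC class I level; on the % scale 0 is the no-effect control and ±100 the full control effect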
Summary of the method: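 Cells were seeded with 4 ng/ml IFN-beta, incubated 1 h, then dosed with compounds over eight 1:5 steps up to 46 uM final. After 24 h at 37 C, HiBiT lytic reagent was added and luminescence read after 10 min lysis in the dark.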

[9] = target: Protein phosphatase 1D (Homo sapiens) (UniProt O15297); assay: RapidFire Mass Spectrometry qHTS Assay for Modulators of WT P53-Induced Phosphatase 1 (WIP1) (AID 1347424);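 further: amount of dephosphorylated VEPPL-S-QETFS peptide product formed by WIP1; series mostly up to about 63 µM; plate controls were DMSO wells for no effect and GSK830371 inhibitor control at 10 µM for full effect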
Sequence of Protein phosphatase 1D (Homo sapiens) (O15297 whole entry, looked up): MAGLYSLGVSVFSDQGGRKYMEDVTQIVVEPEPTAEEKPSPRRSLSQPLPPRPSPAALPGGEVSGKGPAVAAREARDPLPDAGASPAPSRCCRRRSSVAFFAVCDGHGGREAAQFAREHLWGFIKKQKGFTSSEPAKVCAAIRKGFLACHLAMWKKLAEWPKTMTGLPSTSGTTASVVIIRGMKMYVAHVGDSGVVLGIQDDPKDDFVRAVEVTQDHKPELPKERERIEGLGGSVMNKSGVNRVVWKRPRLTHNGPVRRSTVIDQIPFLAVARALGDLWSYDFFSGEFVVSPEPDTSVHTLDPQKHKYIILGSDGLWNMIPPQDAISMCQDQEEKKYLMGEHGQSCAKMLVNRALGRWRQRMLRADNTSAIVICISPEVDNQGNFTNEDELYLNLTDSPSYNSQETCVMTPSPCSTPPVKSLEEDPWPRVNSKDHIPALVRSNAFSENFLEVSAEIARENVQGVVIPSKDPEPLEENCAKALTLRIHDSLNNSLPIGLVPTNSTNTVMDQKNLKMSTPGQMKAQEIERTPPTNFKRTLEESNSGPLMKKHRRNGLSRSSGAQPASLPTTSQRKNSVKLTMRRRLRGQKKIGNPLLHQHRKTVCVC
Summary of the method: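 10 nM WIP1 preincubated with compounds 1 hr at room temperature in pH 7.5 Tris buffer with 30 mM MgCl2, 1 mM TCEP; 2 uM VEPPL-pS-QETFS phosphopeptide for 5 min, formic acid quench; dephosphorylated product quantified by RapidFire MS against labelled standard.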

[10] = target: Protein phosphatase 1D (Homo sapiens) (UniProt O15297); assay: Rhodamine-PBP qHTS Assay for Modulators of WT P53-Induced Phosphatase 1 (WIP1) (AID 1347425); further: % of control where 0% means no effect
Summary of the method: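 WIP1 (5 nM final) was preincubated with compound for 1 hour at room temperature. It then dephosphorylated 10 uM VEPPL-pS-QETFS peptide in Tris-HCl pH 7.5 with 30 mM MgCl2. Released Pi was detected by 10 uM Rh-PBP fluorescence (ex 525/em 598 nm) read at 1-min intervals for 11 min, as delta f1 - f0.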

[11] = target: Calcium and integrin-binding protein 1 (Homo sapiens) (UniProt Q99828); assay: Primary qHTS for Identification of Calcium Integrin Binding Protein 1 (CIB1) Competitor (AID 1508620);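 further: GST tagged CIB1 binding a fluorescein labelled alphaIIb integrin peptide tracer; top concentration of the series differs between compounds; on the % scale 0 is the no-effect control and ±100 the full control effect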
Sequence of Calcium and integrin-binding protein 1 (Homo sapiens) (Q99828 whole entry, looked up): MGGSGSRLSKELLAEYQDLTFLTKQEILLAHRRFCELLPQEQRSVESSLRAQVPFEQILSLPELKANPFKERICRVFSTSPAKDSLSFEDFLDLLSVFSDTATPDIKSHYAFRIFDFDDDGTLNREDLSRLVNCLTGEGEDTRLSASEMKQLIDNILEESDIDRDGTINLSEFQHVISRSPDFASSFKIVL
Summary of the method: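 Fluorescence polarization competition: GST-tagged CIB1 (1 uM final) preincubated with compound 15 min at room temperature, then FITC-labelled alphaIIb peptide (100 nM final) added. After 15 min at room temperature, polarization read at Ex 480/Em 540.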

[12] = Primary qHTS for inhibitors of La Crosse Virus (LACV) - induced cell death in SH-SY5Y cells (AID 1508616);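 further: top concentration of the series differs between compounds; 0% = infected DMSO wells and 100% = uninfected DMSO wells; higher means more rescue of cells from virus-induced death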
Summary of the method: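 SH-SY5Y cells (6000/well) plated 24 h, then given compounds by pin transfer and LACV at 0.01 MOI for 6 days at 37C. Viability measured by ATPLite luminescence, normalized to infected DMSO and uninfected DMSO.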

[13] = target: Lysine-specific demethylase 5B (Homo sapiens) (UniProt Q9UGL1); assay: Optimization screen for KDM5B Histone Demethylases FDH coupled qHTS against the LOPAC library (AID 1347166); further: 0% is about no effect
Sequence of Lysine-specific demethylase 5B (Homo sapiens) (Q9UGL1 whole entry, looked up): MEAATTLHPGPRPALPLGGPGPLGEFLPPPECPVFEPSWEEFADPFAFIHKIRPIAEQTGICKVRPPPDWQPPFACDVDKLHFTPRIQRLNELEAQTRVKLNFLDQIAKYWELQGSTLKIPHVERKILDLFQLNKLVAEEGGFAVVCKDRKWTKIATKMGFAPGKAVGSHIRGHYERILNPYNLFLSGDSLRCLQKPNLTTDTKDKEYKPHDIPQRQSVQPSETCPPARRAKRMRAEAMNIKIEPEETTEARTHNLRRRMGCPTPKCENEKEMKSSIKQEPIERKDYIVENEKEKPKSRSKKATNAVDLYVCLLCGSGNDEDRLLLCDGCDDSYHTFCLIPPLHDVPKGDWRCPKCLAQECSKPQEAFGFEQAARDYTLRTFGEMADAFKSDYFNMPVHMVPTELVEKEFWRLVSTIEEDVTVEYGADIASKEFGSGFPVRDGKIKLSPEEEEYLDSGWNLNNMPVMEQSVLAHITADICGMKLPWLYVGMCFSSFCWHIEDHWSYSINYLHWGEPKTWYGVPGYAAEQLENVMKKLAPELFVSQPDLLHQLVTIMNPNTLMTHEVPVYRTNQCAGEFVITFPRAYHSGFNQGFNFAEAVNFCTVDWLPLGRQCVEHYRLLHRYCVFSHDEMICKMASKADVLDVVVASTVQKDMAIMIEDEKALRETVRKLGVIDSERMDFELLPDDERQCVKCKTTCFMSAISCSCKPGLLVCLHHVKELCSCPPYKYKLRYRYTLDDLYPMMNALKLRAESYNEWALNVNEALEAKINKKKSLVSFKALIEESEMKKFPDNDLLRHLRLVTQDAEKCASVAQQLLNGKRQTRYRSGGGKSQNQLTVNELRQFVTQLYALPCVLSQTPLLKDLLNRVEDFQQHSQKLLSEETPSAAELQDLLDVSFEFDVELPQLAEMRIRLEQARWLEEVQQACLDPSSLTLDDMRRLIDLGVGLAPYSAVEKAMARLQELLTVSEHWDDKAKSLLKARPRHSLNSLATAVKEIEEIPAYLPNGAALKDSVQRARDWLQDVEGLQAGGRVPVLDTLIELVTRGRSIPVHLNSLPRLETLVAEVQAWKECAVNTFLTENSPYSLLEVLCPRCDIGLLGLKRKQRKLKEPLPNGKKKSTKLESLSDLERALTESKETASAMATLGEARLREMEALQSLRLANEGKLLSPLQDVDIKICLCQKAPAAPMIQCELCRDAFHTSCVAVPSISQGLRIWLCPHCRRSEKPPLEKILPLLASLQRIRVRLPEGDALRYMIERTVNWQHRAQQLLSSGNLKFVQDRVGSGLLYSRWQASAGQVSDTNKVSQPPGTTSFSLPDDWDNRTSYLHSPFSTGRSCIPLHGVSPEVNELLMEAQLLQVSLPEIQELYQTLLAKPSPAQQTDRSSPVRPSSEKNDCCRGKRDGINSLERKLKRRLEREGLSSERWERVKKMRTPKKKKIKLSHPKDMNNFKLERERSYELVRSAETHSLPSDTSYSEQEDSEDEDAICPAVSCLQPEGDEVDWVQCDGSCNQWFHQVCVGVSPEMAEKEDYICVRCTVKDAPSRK
Summary of the method: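 KDM5BDeltaAP (200nM final) preincubated 10 min with compound, then 12.5uM H3K4Me3, 25uM a-ketoglutarate, ascorbate, Fe(II), NAD+ and FDH added; 50mM HEPES pH 7.5, 0.01% Tween-20. NADH fluorescence (340/450 nm) change over 30 min, room temperature.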

[14] = qHTS to identify inhibitors of the type 1 interferon - major histocompatibility complex class I in skeletal muscle: primary screen against the NCATS LOPAC collection (AID 1347405);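 further: lytic HiBiT luminescence reporting HLA-B protein level; on the % scale 0 is the no-effect control and ±100 the full control effect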
Summary of the method: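 CRISPR-engineered immortalized human myoblasts (C25cl48) with HiBiT fused to endogenous HLA-B*08:01, stimulated with 4 ng/ml IFN-beta. LOPAC compounds tested as a 7-point 1:4.3 titration (top 46 uM final), 24 h at 37 C; lytic HiBiT luminescence read.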

[15] = qHTS for inhibitors of adenylyl cyclases using a fission yeast platform: a pilot screen against the NCATS LOPAC library (AID 1347410);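 further: plate controls were DMSO vehicle for no effect and DPI positive control for full effect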
Summary of the method: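 Growth medium went into the plates first, then compounds were pinned (final up to 57 µM), then CHP2027 yeast were added. Plates were incubated overnight (18 h) at 30C in the dark, and GFP was measured by laser scanning cytometry.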

[16] = Validation qHTS assay for inhibitors of Activation Induced Cytidine Deaminase (AID): UDG Counterscreen signal (AID 1347427); further: 0% is about no effect
Summary of the method: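 Counterscreen read of UDG activity (2 U/mL, 4/3x) in the FRET deamination format with AID (1 uM, 4/3x), DJC20/DJC23 substrates (250 nM, 4x), 4 h at room temperature. NaOH stop, fluorescence at 560 ex/665 em.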

[17] = target: Single-stranded DNA cytosine deaminase (Homo sapiens) (UniProt Q9GZX7); assay: Validation qHTS assay for inhibitors of Activation Induced Cytidine Deaminase (AID): AID signal (AID 1347429); further: on the % scale 0 is the no-effect control and ±100 the full control effect
Sequence of Single-stranded DNA cytosine deaminase (Homo sapiens) (Q9GZX7 whole entry, looked up): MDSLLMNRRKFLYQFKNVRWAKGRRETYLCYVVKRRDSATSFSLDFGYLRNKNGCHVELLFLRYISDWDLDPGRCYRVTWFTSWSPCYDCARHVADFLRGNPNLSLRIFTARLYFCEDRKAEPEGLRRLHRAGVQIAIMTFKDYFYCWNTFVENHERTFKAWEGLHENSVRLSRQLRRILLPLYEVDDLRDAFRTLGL
Summary of the method: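 FRET deamination assay: 1 uM AID (4/3x stock) with UDG, compound up to 114 uM, then 250 nM DJC20/DJC23 substrate (4x stock) for 4 hr at room temperature. NaOH added, 30 min; fluorescence read 540/590 nm.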

[18] = Tertiary RLuc qRT-PCR qHTS assay for Zika virus inhibitors (AID 1347169); further: top concentration of the series differs between compounds; on the % scale 0 is the no-effect control and ±100 the full control effect; nearly all actives have a fitted effect of over 55% in size
Summary of the method: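 Orthogonal cell-based infection assay using recombinant ZIKV-RLuc (Cambodian) in Vero cells; compound added prior to virus at MOI 1-2. Incubation lasts 48-72 hrs at 37 degrees C before live-cell Renilla substrate is added and luminescence measured.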

CCOC(=O)Cn1cccc1-c1nc(-c2ccc(OC)cc2)c(-c2ccc(OC)cc2)s1
inactive: outcome [1] | Potency [2] | outcome [3] | Potency [5] | outcome [7] | Potency [8] | Potency [9] | outcome [10] | Potency [11]
active: Potency [4] 11.1 µM | Potency [6] 0.398 µM

COC(=O)C1=C(C)NC(COC(N)=O)=C(C(=O)OC(C)C)C1c1cccc(Cl)c1Cl (stereo not drawn)
inactive: Potency [2] | outcome [3] | Potency [8] | Potency [9] | outcome [12] | Potency [11]

CC(=O)[C@H]1CC[C@H]2[C@@H]3C=CC4=CC(=O)CC[C@@]4(C)[C@@H]3CC[C@]12C
inactive: Potency [2] | outcome [3] | Potency [8] | Potency [9] | outcome [10] | outcome [12] | Potency [11]

CC(C)(C)c1nnc(NS(=O)(=O)c2ccccc2)s1
inactive: Potency [2] | outcome [3] | Potency [8] | Potency [9] | outcome [10] | outcome [12] | Potency [11]

COc1ccccc1N1CCN(CCN2C(=O)CC3(CCCC3)CC2=O)CC1
inactive: Potency [2] | outcome [3] | outcome [13] | Potency [14] | outcome [15] | outcome [16] | outcome [17] | Potency [11]

CN(C)C(=O)CNC(=O)Cc1ccccc1
inactive: Potency [2] | outcome [3] | Potency [8] | outcome [10] | outcome [12] | Potency [11]

CCN1CCN(c2cc(-c3ccc(F)cc3)c3c(n2)CCCCCC3)CC1
inactive: Potency [2] | outcome [3] | Potency [8] | Potency [9] | outcome [10] | outcome [12] | Potency [11]

Nc1c(NC/C=C\COc2cc(CN3CCCCC3)ccn2)c(=O)c1=O
inactive: Potency [2] | outcome [3] | Potency [8] | Potency [9] | outcome [10] | outcome [12] | Potency [11]

CC(=O)O[C@@H]1C(=O)O[C@@H]2[C@H]1OC(=O)[C@@H]2OC(C)=O
inactive: Potency [2] | outcome [3] | Potency [8] | Potency [9] | outcome [10] | outcome [12] | Potency [11]

O=[N+]([O-])c1nccn1CO[C@@H](CO)[C@H](O)CO
inactive: Potency [2] | outcome [3] | Potency [9] | outcome [10] | outcome [12] | Potency [11]

O=C1OC2(c3ccccc31)c1cc(I)c(O)c(I)c1Oc1c2cc(I)c(O)c1I
inactive: activity change, negative = inhibition [18] 6.31% [at 1.74 µM] | outcome [12]
active: Potency [4] 17.8 µM

NC(N)=NCCCCN=C(N)N
inactive: outcome [13] | Potency [14] | outcome [15] | outcome [16] | outcome [17] | outcome [12]

C[C@H](CN1CCCC1)C(=O)c1ccc(C(F)(F)F)cc1
inactive: outcome [3] | Potency [8] | Potency [9] | outcome [10] | outcome [12] | Potency [11]

O=C(NN1CCCC1)NS(=O)(=O)c1ccc(Cl)cc1
inactive: outcome [3] | Potency [8] | Potency [9] | outcome [10] | outcome [12] | Potency [11]
